Screening results deposited in PubChem BioAssay by National Center for Advancing Translational Sciences (NCATS).
Tau FP inhib: blocks human tau fibril formation measured by polarization. P10636. K18 P301L tau heparin fibrillization, Alexa594 FP, 6 h. Potency, µM (series often up to 57.7 µM), without a hit: at the highest dose activity, negative = inhibition, actives largely listed as inhibitors. hit rate 0.39% among 280,000. AID 1468; also: potency is read from the fitted curve at half-maximal effect; nearly all actives have a fitted effect of over 55% in size
Target sequence (P10636 561-689 P618L limits assumed): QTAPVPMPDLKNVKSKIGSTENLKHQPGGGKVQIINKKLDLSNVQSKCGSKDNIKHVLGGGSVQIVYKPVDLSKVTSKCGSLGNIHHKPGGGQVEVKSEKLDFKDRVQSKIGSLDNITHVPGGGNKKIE
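Read-out: fluorescence polarization of Alexa 594-labeled tau (0.24 uM), 555 nm excitation, 632 nm emission. Mixtures held 15 uM unlabeled K18 P301L, compound and 20 uM heparin, pH 7 acetate buffer, incubated 6 hr at 37 C.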
G9a inh: inhibitors of human histone lysine methyltransferase G9a; hit rate 8.8% among 350,000; G9a H3K9 monomethylation, AlphaScreen, 2 h; Potency, µM (series often up to 102 µM), without a hit: at the top dose activity, negative = inhibition, hits mostly inhibitors; AID 504332; also: potency is read from the fitted curve at half-maximal effect; nearly all actives have a fitted effect of over 75% in size
Target sequence (Q96KQ7 913-1193 limits assumed): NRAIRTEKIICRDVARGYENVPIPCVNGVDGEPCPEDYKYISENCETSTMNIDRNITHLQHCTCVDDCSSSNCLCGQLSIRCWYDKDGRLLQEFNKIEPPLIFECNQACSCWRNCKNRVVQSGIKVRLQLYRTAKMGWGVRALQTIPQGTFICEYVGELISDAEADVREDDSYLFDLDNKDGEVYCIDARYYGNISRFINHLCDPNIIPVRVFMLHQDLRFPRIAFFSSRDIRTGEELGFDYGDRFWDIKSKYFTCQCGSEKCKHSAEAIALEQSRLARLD
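Methyltransferase reactions run at room temperature for 2 h (20 nM enzyme, 500 nM biotin-H3K9 peptide, 20 uM SAM) after a 15 min compound preincubation; product detected by AlphaScreen beads and anti-H3K9me1 antibody.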
Tau ThT inhib: blocks human tau fibril formation measured by thioflavin T. P10636. recombinant tau K18 P301L, heparin-induced fibrillization, ThT fluorescence. hit rate 2.1% among 270,000. Potency, µM (series often up to 57.4 µM), for the others: at the top dose activity, negative = inhibition, actives largely listed as inhibitors; also: potency is read from the fitted curve at half-maximal effect; nearly all actives have a fitted effect of over 55% in size
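ThT emission at 510 nm, taken 1 hr after adding 30 uM dye, quantifies aggregates formed when 20 uM heparin acts on human tau K18 P301L for 6 hr at 37 C.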
Tau fluor counter: counter-screen for tau fibril formation inhibitors | tau K18 P301L Alexa594 fluorescence, heparin fibrillization | Potency, µM (doses to about 57.7 µM), for inactives: top-dose activity change, negative = decrease | hit rate 0.93% among 280,000 | AID 1463; also: potency is read from the fitted curve at half-maximal effect; nearly all actives have a fitted effect of over 55% in size
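Human tau K18 P301L (15 uM unlabeled, 0.24 uM Alexa 594-labeled) in 100 mM sodium acetate pH 7 with 20 uM heparin, 6 hr at 37 C. ThT 30 uM added, 1 hr ambient; Alexa 594 FP and total fluorescence read at 555/632 nm.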
Sfp PPTase inh: Sfp phosphopantetheinyl transferase inhibition | Potency, µM, without a hit: largest response in the series, negative = inhibition, actives largely listed as inhibitors | Biochemical Sfp PPTase activity, qHTS | hit rate 3.5% among 310,000 | Q9F4F7;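 also: the enzyme is Sfp with the accession as filed and its product quenches rhodamine fluorescence; potency is read from the fitted curve at half-maximal effect; 0% = enzyme reaction without inhibitor and -100% = no enzyme wells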
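After 15 min at room temperature with compound, 15 nM Sfp received 5 uM rhodamine-CoA plus 12.5 uM BHQ-2-ybbR (50 mM Hepes pH 7.6, 10 mM MgCl2). Rate came from the fluorescence difference over 30 min, ex 525/em 598 nm.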
FBPA coupling cs: coupling enzyme interference in Giardia aldolase counter-screen. coupling enzyme system counterscreen, AmpLite Red fluorescence. activity change, negative = inhibition, % at 58.2 µM, hits read low. hit rate 0.67% among 290,000. AID 2472; in the data active = activity change below about -30%
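Compounds tested against the coupling enzymes alone at 57.5 uM final; readout was AmpLite Red fluorescence (525/598 nm) after 20 min at RT.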
* hit, by the source's call; ? = inconclusive; / = no result given; [ ] = dose if it differs, or a comment. Rows were chosen to be rich in hits. Some 11% of all compounds tested hit in one or more screens of this group. Unless noted, calls follow the shape of the dose curve; as a rule, active = well fitted curve in the direction sought with a large enough effect; inconclusive = small, poorly fitted or top-dose-only effect, or another doubt; inactive = no such curve, though single readings can be large; an effect the other way counts as inactive or inconclusive. Unless noted, % is scaled to controls: 0 for no effect and ±100 for the full control effect.

SMILES	Tau FP inhib	G9a inh	Tau ThT inhib	Tau fluor counter	Sfp PPTase inh	FBPA coupling cs
COc1ccc(C(=O)C[N+]2(C)CCOCC2)cc1	-3.7%	12.6µM*	-7.4%	-9.2%	-6.7%	3.4
O=C(O)C1NCCN(C(=O)c2ccc3c(ccc4ccccc43)c2)C1C(=O)O (centres undefined)	/	/	/	/	-9.7%	-0.3
Cc1ccc(S(=O)(=O)CCC(=O)Nc2nc(-c3ccncc3)cs2)cc1	/	39.8µM*	/	/	-3.5%	5.6
COc1cccc(C(=O)N2CCN(Cc3cccc(F)c3)CC2)c1	3.0%	?	-10.5%	-4.3%	50.1µM*	1.9
O=C(O)c1cc(-c2ccccc2)n[nH]1	1.6%	12.6%[59 µM]	2.8%	0.0%	-0.8%	-0.9
COCCN1C(=O)C(O)=C(C(=O)c2ccco2)C1c1cccc(Oc2ccccc2)c1 (centres undefined)	-11.3%	?	-11.2%	-19.5%	-12.4%	9.4
FC(F)(F)c1ccc2c(c1)N1CCCC1CN2 (centres undefined)	-6.8%	3.55µM*	17.8µM*	?	?	-11.7
CC(C)Oc1ccc(C(=O)NC2=NCCS2)cc1	-7.2%	3.55µM*	-11.2%	-14.7%	35.5µM*	7.7
C[C@H]1Cc2c(COc3ccccc3)nc3c(c2CO1)CN(C(=O)C1CCCCC1)CC3	-5.0%[11.6 µM]	/	-9.4%[11.5 µM]	-13.5%[11.6 µM]	21.6%	-0.6
c1ccc2c(c1)nc(Nc1ccc(N3CCCCC3)cc1)c1nncn12	3.9%	15.8µM*	?	?	11.0%	3.6
CC(N)(C(=O)O)c1ccc(S(=O)(=O)O)cc1 (centres undefined)	0.2%	18.1%[59 µM]	-1.8%	0.4%	50.1µM*	/
CCC(Cn1nnc2ccccc2c1=O)NC(=O)Nc1cc(OC)cc(OC)c1 (centres undefined)	-3.4%	-18.4%[59 µM]	-12.0%	-21.0%	/	/
O=C(CSCC(=O)OCn1nnc2ccccc2c1=O)Nc1ccc(Cl)cc1	-0.7%	44.7µM*	-14.7%	-3.1%	-10.1%	-1.1
CCC(=O)Nc1cccc(-c2nc3ccccc3c(=O)o2)c1	-2.7%	-43.8%[59 µM]	-6.9%	-10.8%	13.6%	4.1
c1ccc(N2CCCCC2)c(Nc2nc3ccccc3n3cnnc23)c1	-2.0%	37.0%	-2.2%	-19.3%	25.6%	-0.4
S=c1[nH]nc(-c2cccc(Br)c2)o1	9.3%	1.78µM*	-7.6%	4.1%	10.9%	8.9
OCC1CCCC(n2cnc3c(=S)nc[nH]c32)O1 (centres undefined)	0.2%	/	-2.5%	-5.8%	15.8µM*	-2.4
CCN1CCN(c2ncc3c(n2)CCN(Cc2cc(Br)cs2)C3)CC1	6.2%	22.4µM*	-13.1%	-11.3%	/	/
O=C(Nc1cccnc1)c1cccc(NC(=O)c2ccco2)c1	-0.6%	39.8µM*	-2.5%	2.1%	26.6%	1.8
O=C(Nc1nc(-c2cccnc2)cs1)c1cccc([N+](=O)[O-])c1	3.6%	6.9%	-7.2%	-7.1%	-28.0%	-1.3
O=C(NCc1ccco1)C(=S)N1CCCCC1	0.1%	-33.8%	-7.3%	-7.8%	10.3%	-1.6
COc1ccc2c3c(cccc13)C(=O)N(O)C2=O	-6.6%	-48.6%[59 µM]	?	-6.2%	-5.9%	-3.5
COC(=O)C1=C(C(=O)OC)SC(=C2C(=S)C(C)(C)N(C(=O)C(C)C)c3ccccc32)S1	?	1.78µM*	1µM*	?	?	-0.7
N#CCSc1ccccc1NC(=O)CN1C(=O)C2CC=CCC2C1=O (centres undefined)	/	44.7µM*	/	/	/	/
CC(C)(C)c1ccccc1OCCCCN1CCCC1	-8.8%	-8.0%	-4.3%	-5.4%	8.7%	-3.7
SMILES	Tau FP inhib	G9a inh	Tau ThT inhib	Tau fluor counter	Sfp PPTase inh	FBPA coupling cs
CCn1c(/C=C/Nc2ccccc2)[n+](CC)c2ccc(Cl)cc21	-5.3%	44.7µM*	-8.3%	-8.8%	3.8%	3.6
Cc1ccccc1CN1CCNC(=O)C1CC(=O)O (centres undefined)	-0.6%	14.1µM*	-8.3%	1.8%	0.7%	-1.9
O=C(O)CSc1c(O)c2ccccc2[nH]c1=O	?	4.47µM*	-13.0%	-6.1%	10µM*	-8.3
Cc1ccc(S(=O)(=O)Oc2ccc(/C=N/NC(=O)c3nn(C)cc3Cl)cc2)cc1	2.3%	-11.0%[59 µM]	?	-29.4%	10.5%	0.8
Cn1c(=O)c2c(nc(SCC(=O)c3ccccc3F)n2C)n(C)c1=O	5.3%	29.3%	17.9%	21.7%	1.0%	1.9
Cc1sc2nc3c4ccccc4c(NCc4ccco4)nn3c(=O)c2c1C	35.5µM*	-28.5%[59 µM]	25.1µM*	?	17.8µM*	0.2
O=C(CSc1nnc(NC(=O)c2ccccc2F)s1)NCC1CCCO1 (centres undefined)	/	14.1µM*	/	/	50.1µM*	/
COC(=O)c1ccc(NS(=O)(=O)c2ccccc2)o1	-1.7%	39.8µM*	-12.6%	-6.9%	13.9%	-9.9
O=C(Cn1cnc2ccccc21)N/N=C/c1ccccn1	-2.1%	-0.8%[0.501 µM]	-2.7%	-2.0%	79.4µM*	-0.2
COc1ccc(NC(=O)CSC2=Nc3ccccc3C3=NC(Cc4ccccc4)C(=O)N23)cc1 (centres undefined)	-1.4%	-26.6%[59 µM]	-3.7%	-16.4%	/	/
CCCN1CCCc2cc(CN)ccc21	-16.8%	8.91µM*	25.1µM*	?	?	-52.4*
CCc1n[nH]c(=S)n1/N=C/c1ccc(NC(C)=O)cc1	3.7%	8.91µM*	-4.0%	3.0%	-12.9%	-1.3
COCC(=O)N1CCC[C@@]2(CCN(Cc3nccs3)C2)C1	/	1.2%[12.7 µM]	/	/	17.6%	0.0
Cc1cc(Oc2nc3ccccn3c(=O)c2/C=C(\C#N)c2nc3ccccc3s2)ccc1Cl	-11.9%	10µM*	-9.2%	-17.0%	/	/
COCCn1c(SCCN2CCOCC2)nc2c1c(=O)[nH]c(=O)n2C	-0.3%	11.2µM*	-3.1%	-4.0%	12.6µM*	-0.4
CSc1cccc(NC(=O)CCCOc2ccc(Cl)cc2Cl)c1	?	26.1%	?	?	-2.8%	-0.1
COc1ccc(C(CC(=O)O)c2ccc3c(c2)OCO3)cc1 (centres undefined)	/	-12.3%[2.33 µM]	/	/	13.1%	7.8
O=[N+]([O-])c1ccc(N/N=C/c2ccc[nH]2)cc1	2.4%	11.2µM*	-1.6%	-8.5%	?	-5.0
COc1ccc(CN2CCNC(=O)C2CC(=O)N2CCCCO2)c(OC)c1 (centres undefined)	-1.9%	-2.1%	-9.4%	-5.9%	11.4%	-6.0
CN(C)S(=O)(=O)c1cccc(-c2nn(-c3ccccc3)cc2/C=C2\SC(=S)NC2=O)c1	3.8%	39.8µM*	?	-18.9%	?	0.0
